Test results reported in PubChem BioAssay (EPA / NIEHS).
Records with an inconclusive call do not appear. The source made the active and inactive calls. How the source made its calls, unless noted: active means hit-call score of the fitted dose curve at least 0.9, where 1 is the maximum; inactive means score below 0.9.

Legend:
[1] = read-out: Monokine induced gamma interferon (MIG), CXCL9 (gene 4283); assay: BSK_3C_MIG: BioMAP Diversity Plus: 3C Assay for Monokine induced gamma interferon (MIG) Biomarker Activity (AID 2283021); details: primary human endothelial cells (HUVEC); actives raise or lower the signal;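 on AC50: MIG protein level measured by immunoassay in the treated endothelial cultures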
Outline: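 After 24 h of treatment, human umbilical vein endothelial cultures (3C system) had their MIG biomarker level determined by ELISA, with DMSO serving as negative control.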

[2] = BSK_3C_SRB: Viability Assessment in the BioMAP Diversity Plus: 3C Assay (AID 2283023); details: primary human endothelial cells (HUVEC);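 further: fitted both ways against DMSO so a hit may be signal rise or drop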
Outline: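 Human umbilical vein endothelial cells in the 3C system, treated 24 h. Total protein measured by 0.1% sulforhodamine B staining after 10% TCA fixation, read at 560 nm; bidirectional fit versus DMSO.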

[3] = read-out: Matrix Metallopeptidase 1 (MMP1), MMP1 (gene 4312); assay: BSK_BE3C_MMP1: BioMAP Diversity Plus: BE3C Assay for Matrix Metallopeptidase 1 (MMP1) Biomarker Activity (AID 2283024); details: primary human bronchial epithelial cells; actives raise or lower the signal
Outline: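 Dose cells, wait 24 h, run MMP1 ELISA; cells are human bronchial epithelial primaries. Both increases and decreases relative to DMSO counted.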

[4] = BSK_3C_Vis: BioMAP Diversity Plus: 3C Assay for Morphology Visualization (AID 2283025); details: primary human endothelial cells (HUVEC);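 further: fitted both ways so gain or loss versus DMSO counts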;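 on AC50: light microscopy image of cell morphology used as background control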
Outline: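 Endothelial cells from human umbilical vein were treated with test chemicals for 24 h and inspected by light microscopy for changes in cell conformation.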

[5] = read-out: Pselectin, SELP (gene 6403); assay: BSK_4H_Pselectin: BioMAP Diversity Plus: 4H Assay for Pselectin Biomarker Activity (AID 2283026); details: primary human endothelial cells (HUVEC); actives raise or lower the signal
Outline: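 Human vascular endothelium from umbilical vein; P-selectin measured by ELISA at 24 h post-dose, with cytotoxicity checked by sulforhodamine B total-protein staining in parallel cultures (0.1% SRB after 10% TCA fixation, read at 560 nm).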

[6] = BSK_4H_SRB: Viability Assessment in the BioMAP Diversity Plus: 4H Assay (AID 2283027); details: primary human endothelial cells (HUVEC);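 further: cells exposed to compound for 24 h before staining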;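 on AC50: curves fitted both ways versus DMSO so AC50 may be loss or gain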
Outline: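 Human umbilical vein endothelial cells were dosed with chemical and, after 24 h, fixed with 10% TCA, stained with 0.1% sulforhodamine B, and read at 560 nm to give total protein as a cytotoxicity measure. Bidirectional fitting relative to DMSO control.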

[7] = BSK_BE3C_SRB: Viability Assessment in the BioMAP Diversity Plus: BE3C Assay (AID 2283028); details: primary human bronchial epithelial cells;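 on AC50: fitted both ways so AC50 may mark signal gain or loss versus DMSO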
Outline: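 Human bronchial epithelial primary cells in confluent culture, 24 h after chemical dosing; total protein by 0.1% SRB staining after 10% TCA fixation, read at 560 nm. Bidirectional fitting versus DMSO baseline.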

[8] = read-out: Thrombomodulin, THBD (gene 7056); assay: BSK_3C_Thrombomodulin: BioMAP Diversity Plus: 3C Assay for Thrombomodulin Biomarker Activity (AID 2283029); details: primary human endothelial cells (HUVEC); actives raise or lower the signal
Outline: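 Thrombomodulin ELISA, human primary HUVEC, 24 h post-dose; data fitted in both directions relative to DMSO.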

[9] = read-out: Vascular endothelial growth factor receptor 2 (Homo sapiens) (UniProt P35968); assay: BSK_4H_VEGFRII: BioMAP Diversity Plus: 4H Assay for Vascular endothelial growth factor receptor 2 (VEGFR2) Biomarker Activity (AID 2283031); details: primary human endothelial cells (HUVEC); actives raise or lower the signal;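 on AC50: cell-surface VEGFR2 protein level quantified by ELISA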
Outline: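 Primary human umbilical vein endothelial cells (4H system), 24 h exposure; cell-surface VEGFR2 measured by ELISA. Bidirectional fitting versus DMSO; cytotoxicity checked in parallel by SRB total-protein staining.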

[10] = read-out: Human Leukocyte Antigen - DR isotype (HLADR), HLA-DRA (gene 3122); assay: BSK_BE3C_HLADR: BioMAP Diversity Plus: BE3C Assay for Human Leukocyte Antigen - DR isotype (HLADR) Biomarker Activity (AID 2283032); details: primary human bronchial epithelial cells; actives raise or lower the signal
Outline: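 Signal came from an ELISA for HLA-DR in human bronchial epithelial primary cells harvested 24 h after treatment; gain- and loss-of-signal fitting used DMSO controls as reference.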

[11] = read-out: Vascular cell adhesion molecule 1 (VCAM1), VCAM1 (gene 7412); assay: BSK_4H_VCAM1: BioMAP Diversity Plus: 4H Assay for Vascular cell adhesion molecule 1 (VCAM1) Biomarker Activity (AID 2283033); details: primary human endothelial cells (HUVEC); actives raise or lower the signal
Outline: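 Endpoint derived from bidirectional fitting against DMSO controls of VCAM-1 ELISA signal in umbilical vein endothelial cells sampled at 24 h following treatment.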

[12] = read-out: Interferon-gamma inducible Protein 10 (IP10), CXCL10 (gene 3627); assay: BSK_BE3C_IP10: BioMAP Diversity Plus: BE3C Assay for Interferon-gamma inducible Protein 10 (IP10) Biomarker Activity (AID 2283034); details: primary human bronchial epithelial cells; actives raise or lower the signal
Outline: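 Using primary human bronchial epithelial cultures, the assay captures IP-10 by ELISA one day (24 h) after exposure. Parallel SRB staining of total protein flags overt cytotoxicity. Fits run bidirectionally relative to DMSO.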

[13] = read-out: Monokine induced gamma interferon (MIG), CXCL9 (gene 4283); assay: BSK_BE3C_MIG: BioMAP Diversity Plus: BE3C Assay for Monokine induced gamma interferon (MIG) Biomarker Activity (AID 2283035); details: primary human bronchial epithelial cells; actives raise or lower the signal
Outline: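 ELISA read-out of MIG in human lung bronchial epithelial primary cultures, 24 h post-dosing. Bidirectional curve fit vs DMSO baseline.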

[14] = read-out: Transforming growth factor beta 1 (TGFb1), TGFB1 (gene 7040); assay: BSK_BE3C_TGFb1: BioMAP Diversity Plus: BE3C Assay for Transforming growth factor beta 1 (TGFb1) Biomarker Activity (AID 2283036); details: primary human bronchial epithelial cells; actives raise or lower the signal
Outline: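 In this human primary bronchial epithelial system, an ELISA quantified TGF-b1 one day after dosing. Endpoint changes in either direction were fitted relative to DMSO.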

[15] = read-out: Plasminogen activator inhibitor-1 (PAI1), SERPINE1 (gene 5054); assay: BSK_BE3C_PAI1: BioMAP Diversity Plus: BE3C Assay for Plasminogen activator inhibitor-1 (PAI1) Biomarker Activity (AID 2283037); details: primary human bronchial epithelial cells; actives raise or lower the signal
Outline: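 PAI-1 biomarker levels in treated human bronchial epithelial cells are determined by ELISA at 24 h. Both increases and decreases relative to DMSO are fitted.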

[16] = read-out: urokinase plasminogen activator (uPA), PLAU (gene 5328); assay: BSK_BE3C_uPA: BioMAP Diversity Plus: BE3C Assay for urokinase plasminogen activator (uPA) Biomarker Activity (AID 2283038); details: primary human bronchial epithelial cells; actives raise or lower the signal
Outline: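 Primary human bronchial epithelial cells, uPA measured by ELISA 24 h after dosing. Bidirectional change relative to DMSO; cytotoxicity checked in parallel cultures by sulforhodamine B total-protein staining.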

[17] = read-out: Urokinase-type plasminogen activator receptor (uPAR), PLAUR (gene 5329); assay: BSK_BE3C_uPAR: BioMAP Diversity Plus: BE3C Assay for Urokinase-type plasminogen activator receptor (uPAR) Biomarker Activity (AID 2283039); details: primary human bronchial epithelial cells; actives raise or lower the signal
Outline: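 A uPAR ELISA serves as the readout, taken 24 h after treating primary human bronchial epithelial cells. Responses in either direction are fitted against DMSO, which defines baseline activity.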

[18] = read-out: Interleukin-6 (IL6), IL6 (gene 3569); assay: BSK_CASM3C_IL6: BioMAP Diversity Plus: CASM3C Assay for Interleukin-6 (IL6) Biomarker Activity for (AID 2283040); details: primary human coronary artery smooth muscle cells; actives raise or lower the signal
[19] = read-out: Urokinase-type plasminogen activator receptor (uPAR), PLAUR (gene 5329); assay: BSK_4H_uPAR: BioMAP Diversity Plus: 4H Assay for Urokinase-type plasminogen activator receptor (uPAR) Biomarker Activity (AID 2283030); details: primary human endothelial cells (HUVEC); actives raise or lower the signal
Outline: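 Human umbilical vein endothelial cells in the 4H system, 24 h after chemical dosing. Cell-surface uPAR measured by ELISA, fitted in both directions versus DMSO; cytotoxicity checked by SRB total protein in parallel cultures.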

[20] = target: human Vitamin D Receptor (VDR), VDR (gene 7421) (UniProt P11473); assay: ATG_VDR_TRANS: Attagene TRANS-FACTORIAL HepG2 Assay for human Vitamin D Receptor (VDR) (AID 2283022; active means hit-call score of the fitted dose curve at least 0.9, where 1 is the maximum)
Chain of human Vitamin D Receptor (VDR), VDR (gene 7421) (P11473 whole entry, looked up, the tested form may be a part): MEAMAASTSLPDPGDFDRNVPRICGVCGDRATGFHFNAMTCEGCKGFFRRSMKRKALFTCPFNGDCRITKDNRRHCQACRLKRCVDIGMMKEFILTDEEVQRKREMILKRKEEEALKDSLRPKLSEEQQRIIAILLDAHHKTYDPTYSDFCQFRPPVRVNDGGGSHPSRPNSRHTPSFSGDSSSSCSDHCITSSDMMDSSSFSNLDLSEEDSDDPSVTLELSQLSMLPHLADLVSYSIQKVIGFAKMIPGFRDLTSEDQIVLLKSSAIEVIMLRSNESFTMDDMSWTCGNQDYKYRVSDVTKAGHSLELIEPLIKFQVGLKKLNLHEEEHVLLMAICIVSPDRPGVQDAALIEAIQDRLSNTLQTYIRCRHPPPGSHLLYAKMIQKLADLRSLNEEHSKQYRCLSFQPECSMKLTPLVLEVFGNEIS
Outline: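 HepG2 cells were transiently transfected with GAL4-UAS reporter units and a chimeric VDR-Gal4 construct, then dosed for 24 hours. Reporter mRNA was quantified by RT-PCR, fluorescent labeling, HpaI digestion and capillary electrophoresis; gain of signal analysed vs DMSO.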

Measured: AC50

CC(=O)NC1(c2cccc(F)c2)CCN(CC[C@@]2(c3ccc(Cl)c(Cl)c3)CN(c3ccccc3)C(=O)CO2)CC1
inactive: [1] | [3] | [7] | [8] | [9] | [14]
active: [2] 21.6 µM | [4] 12.7 µM | [5] 20.4 µM | [6] 20.3 µM | [10] 24.5 µM | [11] 27.8 µM | [12] 26 µM | [13] 26.9 µM | [15] 16.6 µM | [16] 16.6 µM | [17] 16.6 µM | [18] 8.45 µM

CCCCCCCCCCCCN1CCCC1=O
active: [1] 36.7 µM | [2] 33.6 µM | [3] 31.7 µM | [4] 37.3 µM | [5] 30 µM | [6] 33.4 µM | [7] 32.8 µM | [19] 34.9 µM | [10] 26.2 µM | [11] 34.2 µM | [12] 30.6 µM | [13] 35.2 µM | [15] 31.8 µM | [16] 35.1 µM | [17] 32.4 µM
inactive: [8] | [9] | [18]

c1ccc2c(c1)Cc1ccccc1-2
not listed: [8] | [17] | [20]
inactive: all other assays above

CCCOc1sc(C(=O)N2CCC(c3cc(CN)ccc3F)CC2)c(C)c1Br
active: [1] 11.1 µM | [2] 5 µM | [3] 11.1 µM | [4] 8.81 µM | [5] 6.2 µM | [6] 5.82 µM | [7] 4.93 µM | [8] 4.5 µM | [19] 6.64 µM | [9] 4.78 µM | [10] 7.9 µM | [11] 8.01 µM | [13] 10.2 µM | [14] 6.71 µM | [15] 9.91 µM | [16] 5.88 µM | [17] 7.36 µM | [18] 27.4 µM
inactive: [20]

COc1ccc([N+](=O)[O-])cc1N
not listed: [11] | [12] | [19] | [20]
inactive: all other assays above

c1ccc2c(c1)ccc1ccccc12
not listed: [12] | [14] | [20]
inactive: all other assays above

CC(=O)CC(C)(C)O
not listed: [8] | [12] | [14] | [19]
inactive: all other assays above

NC(=O)N(O)[C@@H]1C=C[C@H](Oc2cccc(Oc3ccc(F)cc3)c2)C1
active: [2] 9.5 µM | [12] 30.7 µM
not listed: [14] | [19]
inactive: all other assays above

CCC(C)(C)C1CCC(O)CC1 (stereo not drawn)
not listed: [8] | [14] | [20]
inactive: all other assays above

CN1CCC[C@H]1c1cccnc1
not listed: [8] | [12] | [14] | [19] | [20]
inactive: all other assays above

O=C(O)c1ccccc1C(c1ccc(O)cc1)c1ccc(O)cc1
active: [10] 31.6 µM | [15] 33.4 µM
not listed: [8] | [12] | [14] | [20]
inactive: all other assays above

CCOC(=O)CC(O)(CC(=O)OCC)C(=O)OCC
not listed: [8] | [12] | [14] | [19] | [20]
inactive: all other assays above

Nc1cccc2c(N)cccc12
not listed: [8] | [12] | [14] | [20]
inactive: all other assays above

COC(=O)CCCCC(=O)OC
not listed: [8] | [12] | [14] | [19] | [20]
inactive: all other assays above
